Assay in all cases: DAPPL (digital affinity profiling via proximity ligation, sequencing); 10 mM Tris-HCl pH 7.5, 50 mM NaCl, 1 mM DTT, 4% glycerol, room temperature, 30 min; GST-TFs on glutathione beads, 16-mer random dsDNA library, 0.1% formaldehyde crosslink after washing; high values mean tight binding
One assay concerns the target T1, FLI1 (Homo sapiens, UniProt Q01543 1-452).
T1 sequence: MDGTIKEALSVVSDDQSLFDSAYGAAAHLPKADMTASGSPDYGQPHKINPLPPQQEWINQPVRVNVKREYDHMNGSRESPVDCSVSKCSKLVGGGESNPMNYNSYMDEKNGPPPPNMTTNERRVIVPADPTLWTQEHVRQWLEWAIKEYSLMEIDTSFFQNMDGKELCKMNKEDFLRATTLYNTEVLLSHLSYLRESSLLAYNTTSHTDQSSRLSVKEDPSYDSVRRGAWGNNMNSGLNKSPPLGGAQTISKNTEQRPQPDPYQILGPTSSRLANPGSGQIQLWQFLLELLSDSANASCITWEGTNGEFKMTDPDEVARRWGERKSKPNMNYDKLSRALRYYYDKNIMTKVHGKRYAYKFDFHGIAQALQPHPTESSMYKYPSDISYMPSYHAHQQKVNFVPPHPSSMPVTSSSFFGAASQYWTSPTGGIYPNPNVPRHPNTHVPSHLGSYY
The following applies: protein: recombinant; tags: N-terminal GST; dsDNA, one strand shown. In short, it runs like this: (§1)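 Pools were built from human transcription factors expressed in yeast as GST fusions, captured on glutathione beads and DNA-barcoded, along with a tag-only sample. Incubation with 200 nmole of a 16-mer random double-stranded DNA library lasted 30 min at room temperature in Tris/NaCl/DTT/glycerol buffer, and was followed by washing, 0.1% formaldehyde crosslinking, proximity ligation, PCR amplification and Illumina NextSeq500 sequencing. Binding signal is the quotient of each hexamer's read frequency for a factor and its frequency for the tag-only sample.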

Another assay concerns the target T2, ELK1 (Homo sapiens, UniProt P19419 1-428).
T2 sequence: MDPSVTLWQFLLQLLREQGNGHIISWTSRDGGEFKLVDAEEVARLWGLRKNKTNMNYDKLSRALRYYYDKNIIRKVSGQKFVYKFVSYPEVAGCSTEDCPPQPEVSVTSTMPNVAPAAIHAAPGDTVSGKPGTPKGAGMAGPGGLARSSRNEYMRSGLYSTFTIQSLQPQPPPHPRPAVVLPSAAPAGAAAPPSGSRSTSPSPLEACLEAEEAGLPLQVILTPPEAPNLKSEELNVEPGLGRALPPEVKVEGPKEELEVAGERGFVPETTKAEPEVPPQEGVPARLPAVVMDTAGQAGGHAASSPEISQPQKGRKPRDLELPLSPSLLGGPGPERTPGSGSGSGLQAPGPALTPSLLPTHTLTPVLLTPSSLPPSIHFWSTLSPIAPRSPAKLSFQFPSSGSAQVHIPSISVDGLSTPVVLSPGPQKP
The following applies: protein: recombinant; tags: N-terminal GST; dsDNA, one strand shown. In short, it runs like this:
as §1

The target of a further assay is T3, GABPA (Homo sapiens, UniProt Q06546 1-454).
T3 sequence: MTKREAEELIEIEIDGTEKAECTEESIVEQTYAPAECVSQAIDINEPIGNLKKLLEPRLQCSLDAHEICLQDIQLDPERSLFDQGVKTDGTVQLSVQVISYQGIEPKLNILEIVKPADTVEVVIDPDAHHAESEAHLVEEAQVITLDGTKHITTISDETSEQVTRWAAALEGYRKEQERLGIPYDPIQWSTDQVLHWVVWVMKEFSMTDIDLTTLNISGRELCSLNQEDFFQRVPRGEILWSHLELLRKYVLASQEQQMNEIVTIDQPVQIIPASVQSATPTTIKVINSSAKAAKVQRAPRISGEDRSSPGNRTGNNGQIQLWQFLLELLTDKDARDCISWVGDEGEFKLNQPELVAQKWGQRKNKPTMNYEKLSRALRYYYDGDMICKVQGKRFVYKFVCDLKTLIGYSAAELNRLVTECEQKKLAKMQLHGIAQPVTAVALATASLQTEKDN
The following applies: protein: recombinant; tags: N-terminal GST; dsDNA, one strand shown. The procedure, abridged: as §1

Another assay has as its target T4, ERG (Homo sapiens, UniProt P11308 1-479).
T4 sequence: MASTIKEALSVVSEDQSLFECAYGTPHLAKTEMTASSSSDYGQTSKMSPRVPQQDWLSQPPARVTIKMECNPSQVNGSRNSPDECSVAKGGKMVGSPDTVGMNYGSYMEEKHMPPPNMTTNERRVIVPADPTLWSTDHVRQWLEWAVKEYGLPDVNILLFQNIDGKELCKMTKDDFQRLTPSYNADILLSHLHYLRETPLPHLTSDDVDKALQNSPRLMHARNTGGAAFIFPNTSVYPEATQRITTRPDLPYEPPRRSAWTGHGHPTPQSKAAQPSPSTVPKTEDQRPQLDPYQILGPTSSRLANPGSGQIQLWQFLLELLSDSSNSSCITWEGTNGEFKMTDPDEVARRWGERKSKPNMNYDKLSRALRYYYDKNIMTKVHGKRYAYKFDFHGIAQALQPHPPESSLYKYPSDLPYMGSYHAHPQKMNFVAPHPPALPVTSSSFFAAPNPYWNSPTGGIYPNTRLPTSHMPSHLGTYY
The conditions noted are these: protein: recombinant; tags: N-terminal GST; dsDNA, one strand shown. The procedure, abridged: as §1

A further assay has as its target ELF1 (Homo sapiens, UniProt P32519 1-619). The following applies: protein: recombinant; tags: N-terminal GST; dsDNA, one strand shown. The procedure, abridged: as §1
The next assay addresses T5, EHF (Homo sapiens, UniProt Q9NZC4 1-300).
T5 sequence: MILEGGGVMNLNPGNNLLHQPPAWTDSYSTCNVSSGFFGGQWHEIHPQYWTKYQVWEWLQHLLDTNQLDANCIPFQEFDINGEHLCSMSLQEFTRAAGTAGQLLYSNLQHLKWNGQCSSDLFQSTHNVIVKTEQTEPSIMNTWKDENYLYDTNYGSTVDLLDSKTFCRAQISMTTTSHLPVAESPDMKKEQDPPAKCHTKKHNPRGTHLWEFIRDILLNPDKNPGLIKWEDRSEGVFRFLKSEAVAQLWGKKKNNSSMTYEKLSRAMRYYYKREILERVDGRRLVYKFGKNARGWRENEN
The conditions noted are these: protein: recombinant; tags: N-terminal GST; dsDNA, one strand shown. In short, it runs like this: as §1

Another assay has as its target SPI1 (Homo sapiens, UniProt P17947 1-270). The following applies: protein: recombinant; tags: N-terminal GST; dsDNA, one strand shown. In short, it runs like this:
as §1

A further assay addresses SPIB (Homo sapiens, UniProt Q01892 1-262). The conditions noted are these: protein: recombinant; tags: N-terminal GST; dsDNA, one strand shown. The procedure, abridged:
as §1

The next assay concerns the target T6, ELK3 (Homo sapiens, UniProt P41970 1-407).
T6 sequence: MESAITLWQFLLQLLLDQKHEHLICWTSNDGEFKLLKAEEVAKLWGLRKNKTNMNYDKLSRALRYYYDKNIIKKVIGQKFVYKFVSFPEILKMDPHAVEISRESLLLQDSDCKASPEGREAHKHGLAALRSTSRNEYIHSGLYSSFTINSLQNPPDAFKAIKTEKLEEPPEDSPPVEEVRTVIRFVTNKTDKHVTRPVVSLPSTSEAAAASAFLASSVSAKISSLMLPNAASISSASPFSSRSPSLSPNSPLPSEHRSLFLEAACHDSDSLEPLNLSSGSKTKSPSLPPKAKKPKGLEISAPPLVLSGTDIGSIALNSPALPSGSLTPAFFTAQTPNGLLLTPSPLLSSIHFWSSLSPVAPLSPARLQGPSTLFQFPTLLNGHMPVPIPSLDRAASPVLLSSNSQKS
The conditions noted are these: protein: recombinant; tags: N-terminal GST; dsDNA, one strand shown. In short, it runs like this: as §1

A further assay addresses T7, FEV (Homo sapiens, UniProt Q99581 1-238).
T7 sequence: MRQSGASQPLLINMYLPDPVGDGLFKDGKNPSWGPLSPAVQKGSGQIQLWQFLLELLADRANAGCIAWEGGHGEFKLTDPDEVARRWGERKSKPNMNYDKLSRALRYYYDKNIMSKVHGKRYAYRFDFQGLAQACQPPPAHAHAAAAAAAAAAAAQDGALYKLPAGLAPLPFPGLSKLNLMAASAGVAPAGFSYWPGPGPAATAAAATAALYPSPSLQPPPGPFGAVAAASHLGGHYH
The conditions noted are these: protein: recombinant; tags: N-terminal GST; dsDNA, one strand shown. The procedure, abridged:
as §1

The next assay has as its target ETV5 (Homo sapiens, UniProt P41161 1-510). The following applies: protein: recombinant; tags: N-terminal GST; dsDNA, one strand shown. The procedure, abridged:
as §1

A further assay concerns the target HSF1 (Homo sapiens, UniProt Q00613 1-529). The following applies: protein: recombinant; tags: N-terminal GST; chain copies: 3; dsDNA, one strand shown. In short, it runs like this:
as §1

In another assay the target is T8, SPIC (Homo sapiens, UniProt Q8N5J4 1-248).
T8 sequence: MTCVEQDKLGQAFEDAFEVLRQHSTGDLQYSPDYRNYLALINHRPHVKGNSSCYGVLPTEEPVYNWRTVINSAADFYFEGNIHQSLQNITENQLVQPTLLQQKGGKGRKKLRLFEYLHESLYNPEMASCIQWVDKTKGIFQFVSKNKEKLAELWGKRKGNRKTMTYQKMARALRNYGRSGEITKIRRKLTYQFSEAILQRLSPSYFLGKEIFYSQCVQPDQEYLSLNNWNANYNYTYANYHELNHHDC
The conditions noted are these: protein: recombinant; tags: N-terminal GST; dsDNA, one strand shown. The procedure, abridged:
as §1

A further assay deals with ELF4 (Homo sapiens, UniProt Q99607 1-663). The following applies: protein: recombinant; tags: N-terminal GST; dsDNA, one strand shown. The procedure, abridged:
as §1

The target of the next assay is T9, ELK4 (Homo sapiens, UniProt P28324-2 1-405).
T9 sequence: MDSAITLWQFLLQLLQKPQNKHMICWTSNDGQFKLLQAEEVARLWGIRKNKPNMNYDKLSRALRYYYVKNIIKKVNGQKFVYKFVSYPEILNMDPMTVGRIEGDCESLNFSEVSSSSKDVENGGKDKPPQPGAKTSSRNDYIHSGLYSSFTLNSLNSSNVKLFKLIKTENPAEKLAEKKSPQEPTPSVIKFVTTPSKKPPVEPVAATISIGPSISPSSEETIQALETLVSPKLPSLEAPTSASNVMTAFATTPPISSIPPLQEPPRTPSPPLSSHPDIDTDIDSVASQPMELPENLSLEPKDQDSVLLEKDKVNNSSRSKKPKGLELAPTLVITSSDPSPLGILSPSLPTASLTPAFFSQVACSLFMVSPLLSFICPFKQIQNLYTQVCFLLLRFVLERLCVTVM
The conditions noted are these: protein: recombinant; tags: N-terminal GST; dsDNA, one strand shown. In short, it runs like this:
as §1

In the next assay the target is T10, ETV2 (Homo sapiens, UniProt O00321 1-342).
T10 sequence: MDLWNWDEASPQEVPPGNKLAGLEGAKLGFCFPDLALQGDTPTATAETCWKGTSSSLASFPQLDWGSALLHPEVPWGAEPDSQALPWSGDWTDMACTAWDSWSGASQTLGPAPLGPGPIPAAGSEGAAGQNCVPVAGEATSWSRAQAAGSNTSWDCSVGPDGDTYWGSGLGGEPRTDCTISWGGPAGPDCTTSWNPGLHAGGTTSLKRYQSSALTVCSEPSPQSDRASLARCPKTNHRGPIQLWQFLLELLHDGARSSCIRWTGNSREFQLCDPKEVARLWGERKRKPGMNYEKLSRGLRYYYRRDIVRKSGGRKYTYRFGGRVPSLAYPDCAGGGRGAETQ
The conditions noted are these: protein: recombinant; tags: N-terminal GST; dsDNA, one strand shown. In short, it runs like this:
as §1

In another assay the target is T11, ELF3 (Homo sapiens, UniProt P78545 1-371).
T11 sequence: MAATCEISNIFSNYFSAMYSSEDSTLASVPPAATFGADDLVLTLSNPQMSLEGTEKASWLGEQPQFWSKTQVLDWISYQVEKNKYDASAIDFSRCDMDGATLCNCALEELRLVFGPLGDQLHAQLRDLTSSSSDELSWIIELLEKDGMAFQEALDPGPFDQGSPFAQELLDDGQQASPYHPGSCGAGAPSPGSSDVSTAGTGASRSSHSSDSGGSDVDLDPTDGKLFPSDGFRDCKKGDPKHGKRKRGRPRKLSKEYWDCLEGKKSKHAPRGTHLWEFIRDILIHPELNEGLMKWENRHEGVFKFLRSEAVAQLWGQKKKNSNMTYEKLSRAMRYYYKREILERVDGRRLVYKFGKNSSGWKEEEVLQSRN
The conditions noted are these: protein: recombinant; tags: N-terminal GST; dsDNA, one strand shown. In short, it runs like this: as §1

For a further assay, the target named is CRX (Homo sapiens, UniProt O43186 1-299). The following applies: protein: recombinant; tags: N-terminal GST; dsDNA, one strand shown. The procedure, abridged: as §1
CRX, sequence (O43186 whole entry): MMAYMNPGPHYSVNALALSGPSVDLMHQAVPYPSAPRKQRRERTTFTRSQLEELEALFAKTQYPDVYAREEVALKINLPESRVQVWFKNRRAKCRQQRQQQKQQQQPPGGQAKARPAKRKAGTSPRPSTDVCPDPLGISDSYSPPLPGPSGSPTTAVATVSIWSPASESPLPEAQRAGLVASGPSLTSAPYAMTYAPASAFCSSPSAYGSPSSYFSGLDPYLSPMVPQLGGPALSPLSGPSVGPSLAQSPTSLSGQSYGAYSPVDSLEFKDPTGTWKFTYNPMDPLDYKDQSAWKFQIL
For a further assay, the target named is ETV1 (Homo sapiens, UniProt P50549 1-477). The following applies: protein: recombinant; tags: N-terminal GST; dsDNA, one strand shown. In short, it runs like this:
as §1

ELF1, sequence (P32519 whole entry): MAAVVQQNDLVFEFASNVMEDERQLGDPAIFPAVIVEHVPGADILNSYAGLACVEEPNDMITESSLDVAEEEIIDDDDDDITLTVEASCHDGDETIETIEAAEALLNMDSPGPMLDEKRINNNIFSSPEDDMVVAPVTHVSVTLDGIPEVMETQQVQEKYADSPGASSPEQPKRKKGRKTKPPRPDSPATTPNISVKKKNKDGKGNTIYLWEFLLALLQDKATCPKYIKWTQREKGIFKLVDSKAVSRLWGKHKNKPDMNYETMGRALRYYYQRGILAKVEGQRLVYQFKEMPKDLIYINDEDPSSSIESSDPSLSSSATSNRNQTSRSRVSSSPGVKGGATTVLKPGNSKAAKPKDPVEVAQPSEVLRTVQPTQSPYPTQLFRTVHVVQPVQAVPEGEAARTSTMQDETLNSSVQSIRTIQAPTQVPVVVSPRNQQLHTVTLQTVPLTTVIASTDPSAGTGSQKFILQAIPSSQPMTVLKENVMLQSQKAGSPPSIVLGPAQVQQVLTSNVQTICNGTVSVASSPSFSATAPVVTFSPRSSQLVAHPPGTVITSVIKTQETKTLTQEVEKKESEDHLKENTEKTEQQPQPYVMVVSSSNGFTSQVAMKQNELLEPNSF
HSF1, sequence (Q00613 whole entry): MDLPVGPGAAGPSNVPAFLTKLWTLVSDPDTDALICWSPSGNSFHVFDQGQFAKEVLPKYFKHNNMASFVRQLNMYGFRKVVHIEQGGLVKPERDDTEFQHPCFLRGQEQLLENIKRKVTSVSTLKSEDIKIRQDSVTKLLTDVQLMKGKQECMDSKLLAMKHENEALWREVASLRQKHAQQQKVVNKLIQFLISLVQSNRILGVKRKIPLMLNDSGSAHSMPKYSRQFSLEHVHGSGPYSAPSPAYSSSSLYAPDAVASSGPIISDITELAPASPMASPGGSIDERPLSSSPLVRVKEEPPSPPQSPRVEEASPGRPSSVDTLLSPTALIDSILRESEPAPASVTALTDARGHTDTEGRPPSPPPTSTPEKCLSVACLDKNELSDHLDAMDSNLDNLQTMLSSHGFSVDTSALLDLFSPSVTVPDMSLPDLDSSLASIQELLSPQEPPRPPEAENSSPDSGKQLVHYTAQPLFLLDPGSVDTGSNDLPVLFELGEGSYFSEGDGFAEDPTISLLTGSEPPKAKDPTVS
ETV1, sequence (P50549 whole entry): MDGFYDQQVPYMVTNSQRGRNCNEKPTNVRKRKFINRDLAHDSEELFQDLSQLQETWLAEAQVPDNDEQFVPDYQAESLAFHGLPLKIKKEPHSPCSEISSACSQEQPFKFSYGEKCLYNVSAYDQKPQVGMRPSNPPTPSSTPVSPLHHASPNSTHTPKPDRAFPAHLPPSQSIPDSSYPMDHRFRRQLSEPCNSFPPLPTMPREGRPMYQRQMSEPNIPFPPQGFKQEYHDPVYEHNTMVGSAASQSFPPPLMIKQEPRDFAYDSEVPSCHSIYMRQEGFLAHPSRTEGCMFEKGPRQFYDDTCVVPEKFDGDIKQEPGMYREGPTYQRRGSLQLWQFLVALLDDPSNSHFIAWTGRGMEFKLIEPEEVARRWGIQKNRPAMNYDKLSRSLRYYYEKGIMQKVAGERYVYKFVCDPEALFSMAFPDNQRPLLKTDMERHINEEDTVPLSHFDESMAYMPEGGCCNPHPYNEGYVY
ETV5, sequence (P41161 whole entry): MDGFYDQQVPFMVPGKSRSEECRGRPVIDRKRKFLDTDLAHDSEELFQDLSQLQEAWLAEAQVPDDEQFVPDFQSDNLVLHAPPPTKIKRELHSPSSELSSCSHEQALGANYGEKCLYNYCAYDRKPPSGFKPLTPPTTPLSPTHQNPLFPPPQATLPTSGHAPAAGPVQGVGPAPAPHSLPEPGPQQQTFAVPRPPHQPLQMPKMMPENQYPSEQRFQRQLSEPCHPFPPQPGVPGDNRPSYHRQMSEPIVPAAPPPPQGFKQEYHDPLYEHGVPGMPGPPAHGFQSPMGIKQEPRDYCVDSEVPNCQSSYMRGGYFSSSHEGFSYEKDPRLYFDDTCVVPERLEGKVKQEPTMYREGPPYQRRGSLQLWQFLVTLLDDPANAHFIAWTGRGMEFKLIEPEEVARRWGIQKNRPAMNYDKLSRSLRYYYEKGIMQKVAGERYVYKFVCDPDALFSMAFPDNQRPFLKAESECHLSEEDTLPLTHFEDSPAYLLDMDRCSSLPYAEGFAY
SPIB, sequence (Q01892 whole entry): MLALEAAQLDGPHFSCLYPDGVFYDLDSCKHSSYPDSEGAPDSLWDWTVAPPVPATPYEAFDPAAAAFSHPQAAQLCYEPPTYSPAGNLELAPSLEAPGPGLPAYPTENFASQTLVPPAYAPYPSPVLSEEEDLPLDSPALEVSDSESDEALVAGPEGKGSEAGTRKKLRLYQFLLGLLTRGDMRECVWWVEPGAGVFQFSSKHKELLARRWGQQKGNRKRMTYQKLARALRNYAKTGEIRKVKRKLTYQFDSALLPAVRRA
ELF4, sequence (Q99607 whole entry): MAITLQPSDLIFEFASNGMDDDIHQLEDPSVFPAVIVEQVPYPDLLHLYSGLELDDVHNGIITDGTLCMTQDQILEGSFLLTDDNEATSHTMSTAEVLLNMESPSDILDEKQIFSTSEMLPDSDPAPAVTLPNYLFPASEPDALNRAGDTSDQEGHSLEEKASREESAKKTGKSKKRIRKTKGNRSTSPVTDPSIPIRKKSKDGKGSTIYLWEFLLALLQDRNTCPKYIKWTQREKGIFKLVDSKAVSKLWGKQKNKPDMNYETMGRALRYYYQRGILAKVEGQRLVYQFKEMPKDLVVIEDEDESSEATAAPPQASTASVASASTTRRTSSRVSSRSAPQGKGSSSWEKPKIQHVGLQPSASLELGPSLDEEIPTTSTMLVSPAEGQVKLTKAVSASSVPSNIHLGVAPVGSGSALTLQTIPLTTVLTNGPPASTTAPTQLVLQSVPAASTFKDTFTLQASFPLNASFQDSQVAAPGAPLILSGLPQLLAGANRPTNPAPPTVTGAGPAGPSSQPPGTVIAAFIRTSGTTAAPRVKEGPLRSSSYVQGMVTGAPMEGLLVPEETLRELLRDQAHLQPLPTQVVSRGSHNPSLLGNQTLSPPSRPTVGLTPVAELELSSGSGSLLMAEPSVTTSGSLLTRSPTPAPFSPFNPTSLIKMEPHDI

For the sequence CGTCTC, the binding signal is 1.41 fold enrichment (6-mer frequency, TF over GST control) in the assay with FLI1; 1.36 fold enrichment (6-mer frequency, TF over GST control) in the assay with ELK1; 1.49 fold enrichment (6-mer frequency, TF over GST control) with GABPA; 1.31 fold enrichment (6-mer frequency, TF over GST control) in the assay with ERG; 1.53 fold enrichment (6-mer frequency, TF over GST control) in the assay with ELF1; 1.41 fold enrichment (6-mer frequency, TF over GST control) in the assay with EHF. Further, the binding signal was 1.36 fold enrichment (6-mer frequency, TF over GST control) in the assay with SPI1; 1.61 fold enrichment (6-mer frequency, TF over GST control) with SPIB; 1.63 fold enrichment (6-mer frequency, TF over GST control) with ELK3; 1.46 fold enrichment (6-mer frequency, TF over GST control) with FEV; 1.46 fold enrichment (6-mer frequency, TF over GST control) in the assay with ETV5; 1.42 fold enrichment (6-mer frequency, TF over GST control) with HSF1. The binding signal is 1.47 fold enrichment (6-mer frequency, TF over GST control) with SPIC; 1.55 fold enrichment (6-mer frequency, TF over GST control) with ELF4; 1.49 fold enrichment (6-mer frequency, TF over GST control) in the assay with ELK4; 1.27 fold enrichment (6-mer frequency, TF over GST control) with ETV2; 1.46 fold enrichment (6-mer frequency, TF over GST control) in the assay with ELF3; 1.18 fold enrichment (6-mer frequency, TF over GST control) with CRX. Moreover, the binding signal with ETV1 was 1.43 fold enrichment (6-mer frequency, TF over GST control).

(Values after PMC7862700, “An all-to-all approach to the identification of sequence-specific readers for epigenetic DNA modifications on cytosine”.)
